According to the supplement of paper PMC10849652:
Of roughly 8,800 targets only a part is listed; those with a hit were picked by preference. About 0.5% of all pairs of compound and target were hits.

Assays:
Test in all cases: log2 fold change, soluble protein after heating vs DMSO (PISA); higher = thermal stabilisation; K562 lysate, 10 uM; active = over 0.2 and 3.5 SD of the protein, either way, in both replicates (recomputed)
[1] = compound: CN1CC[C@H](c2c(O)cc(O)c3c(=O)cc(-c4ccccc4Cl)oc23)[C@H](O)C1 [alvocidib]
Outline: (§1)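 K562 pellets were dounce-homogenised in PBS pH 7.4 with 1 mM MgCl2, and the crude extract at 1 mg/mL protein was treated with 10 μM compound for 30 min. Aliquots were heated for 3 min across 48°C-58°C, pooled, and brought to 0.5% NP-40 at 4°C; soluble protein was the supernatant after 21,000xg for 90 min. Soluble protein was quantified by TMTpro 16plex LC-MS/MS with channel sums equalised, and reported as log2 fold change in thermal stability against DMSO controls, with values from duplicates.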

[2] = compound: CN1CCc2c(c3ccccc3n2Cc2ccc(C(=O)NO)cc2)C1 [Tubastatin A]
Outline: as §1

[3] = compound: CNC(=O)C1=CC=CC=C1NC2=NC(=NC=C2Cl)NC3=C(C=C(C=C3)N4CCOCC4)OC
Outline: as §1

[4] = compound: CNC(=O)c1ccc(Nc2ncc(C(F)(F)F)c(NCc3nccnc3N(C)S(C)(=O)=O)n2)cc1 [defactinib]
Outline: as §1

[5] = compound: CNc1nc(-c2ccc3c(N)n[nH]c3c2)cc(N2C[C@@H](C(=O)NC3CCCCC3)CC[C@H]2C)n1
Outline: as §1

[6] = compound: COC(=O)N[C@@H](C)CNc1nccc(-c2cn(C(C)C)nc2-c2cc(Cl)cc(NS(C)(=O)=O)c2F)n1 [encorafenib]
Outline: as §1

[7] = compound: COC(=O)[C@H](CCSC)NC(=O)C1=C(C=C(C=C1)NC[C@H](CS)N)C2=CC=CC=C2
Outline: as §1

[8] = compound: COc1cc(Nc2ncc3c(n2)-c2ccc(Cl)cc2C(c2c(F)cccc2OC)=NC3)ccc1C(=O)O [alisertib]
Outline: as §1

[9] = compound: COc1cc2nc(-c3cc(F)ccc3O)nc(N[C@@H]3CNC[C@H]3C(C)(C)O)c2cc1OC
Outline: as §1

[10] = compound: COc1cc2ncnc(Nc3ccc(F)c(Cl)c3)c2cc1OCCCN1CCOCC1 [gefitinib]
Outline: as §1

[11] = compound: CS(=O)(=O)CCNCc1ccc(-c2ccc3ncnc(Nc4ccc(OCc5cccc(F)c5)c(Cl)c4)c3c2)o1 [lapatinib]
Outline: as §1

[12] = compound: CS(=O)(=O)N1CCN(Cc2cc3nc(-c4cccc5[nH]ncc45)nc(N4CCOCC4)c3s2)CC1 [pictilisib]
Outline: as §1

[13] = compound: C[C@@H](Oc1cc(-c2cnn(C3CCNCC3)c2)cnc1N)c1c(Cl)ccc(F)c1Cl [crizotinib]
Outline: as §1

[14] = compound: C[C@H](C1=CC=C(C=C1)C(=O)NC2=C3C=CNC3=NC=C2)N
Outline: as §1

[15] = compound: C[C@H](Nc1ncnc2nc[nH]c12)c1cc2cccc(Cl)c2c(=O)n1-c1ccccc1 [duvelisib]
Outline: as §1

[16] = compound: Cc1cc(Nc2cc(CN3CCOCC3)c3nc(C)c(Cc4ccc(Cl)cc4F)n3n2)n[nH]1 [gandotinib]
Outline: as §1

[17] = compound: Cc1cc(Nc2cc(N3CCN(C)CC3)nc(Sc3ccc(NC(=O)C4CC4)cc3)n2)n[nH]1 [tozasertib]
Outline: as §1

[18] = compound: Cc1ccc(-n2nc(C(C)(C)C)cc2NC(=O)Nc2ccc(OCCN3CCOCC3)c3ccccc23)cc1 [doramapimod]
Outline: as §1

[19] = compound: Cc1ccc(NC(=O)c2ccc(CN3CC[C@H](N(C)C)C3)c(C(F)(F)F)c2)cc1Nc1nccc(-c2cncnc2)n1 [bafetinib]
Outline: as §1

[20] = compound: Cc1cccc(CC(=O)N2CCc3c2ccc(-c2cn(C)c4ncnc(N)c24)c3F)n1
Outline: as §1

Measured: log2 fold change

GPX4 (UniProt P36969)
Sequence of UniProt P36969 (P36969 whole entry, looked up): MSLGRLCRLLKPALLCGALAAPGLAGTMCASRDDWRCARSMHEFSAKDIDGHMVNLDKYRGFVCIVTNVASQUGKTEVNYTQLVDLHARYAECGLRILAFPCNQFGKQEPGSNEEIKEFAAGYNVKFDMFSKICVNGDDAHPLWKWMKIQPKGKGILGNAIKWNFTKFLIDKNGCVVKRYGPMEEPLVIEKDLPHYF
inactive: [1] 0.031 | [2] -0.099 | [3] -0.006 | [4] 0.048 | [5] -0.051 | [6] 0.004 | [7] -0.023 | [8] 0.041 | [9] 0 | [10] 0.016 | [11] -0.037 | [12] -0.03 | [13] -0.01 | [14] 0.041 | [15] -0.008 | [16] -0.065 | [17] 0 | [18] -0.001 | [19] -0.033 | [20] -0.051

HSPA14 (UniProt Q0VDF9)
inactive: [1] 0.001 | [2] -0.081 | [3] 0.01 | [4] 0.012 | [5] -0.011 | [6] -0.004 | [7] 0.153 | [8] 0.028 | [9] 0 | [10] 0.02 | [11] -0.016 | [12] 0.023 | [13] -0.02 | [14] -0.038 | [15] 0.007 | [16] -0.039 | [17] 0.018 | [18] 0.003 | [19] -0.026 | [20] 0.037

HSD17B10 (UniProt Q99714)
inactive: [1] -0.02 | [2] -0.077 | [3] 0.004 | [4] -0.029 | [5] 0.05 | [6] -0.035 | [7] 0.141 | [8] 0.013 | [9] -0.009 | [10] -0.021 | [11] -0.031 | [12] -0.013 | [13] 0.002 | [14] -0.049 | [15] 0.013 | [16] 0.022 | [17] -0.031 | [18] -0.008 | [19] 0 | [20] 0.026

HACE1 (UniProt Q8IYU2)
Sequence of UniProt Q8IYU2 (Q8IYU2 whole entry, looked up): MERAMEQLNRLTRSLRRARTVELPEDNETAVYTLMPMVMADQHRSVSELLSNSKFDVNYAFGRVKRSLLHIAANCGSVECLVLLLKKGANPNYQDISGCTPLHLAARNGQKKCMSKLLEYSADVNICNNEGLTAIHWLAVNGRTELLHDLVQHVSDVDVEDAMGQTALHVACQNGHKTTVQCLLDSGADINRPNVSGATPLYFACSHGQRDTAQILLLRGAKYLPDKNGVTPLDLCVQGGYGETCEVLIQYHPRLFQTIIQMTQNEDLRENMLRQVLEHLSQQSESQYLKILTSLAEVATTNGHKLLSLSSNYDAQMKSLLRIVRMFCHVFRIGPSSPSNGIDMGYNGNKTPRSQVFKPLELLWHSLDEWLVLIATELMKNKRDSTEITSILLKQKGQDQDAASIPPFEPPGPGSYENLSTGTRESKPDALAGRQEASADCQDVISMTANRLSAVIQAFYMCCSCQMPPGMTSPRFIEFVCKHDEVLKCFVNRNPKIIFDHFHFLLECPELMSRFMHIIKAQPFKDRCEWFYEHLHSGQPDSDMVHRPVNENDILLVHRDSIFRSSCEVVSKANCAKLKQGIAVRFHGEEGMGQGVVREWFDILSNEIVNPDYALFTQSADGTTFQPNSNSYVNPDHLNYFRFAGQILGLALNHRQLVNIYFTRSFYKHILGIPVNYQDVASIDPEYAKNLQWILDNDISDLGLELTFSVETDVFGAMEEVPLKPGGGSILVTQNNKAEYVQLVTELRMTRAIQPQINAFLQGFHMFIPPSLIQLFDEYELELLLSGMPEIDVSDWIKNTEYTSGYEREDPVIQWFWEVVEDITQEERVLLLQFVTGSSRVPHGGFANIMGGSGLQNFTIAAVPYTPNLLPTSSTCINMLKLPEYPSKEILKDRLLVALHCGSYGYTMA
active: [14] -0.491
inactive: [1] -0.177 | [2] 0.006 | [3] -0.042 | [4] -0.06 | [5] 0.278 | [6] -0.057 | [7] 0.18 | [8] 0.061 | [9] 0.045 | [10] -0.152 | [11] -0.05 | [12] 0.005 | [13] 0.026 | [15] 0.033 | [16] 0.302 | [17] -0.036 | [18] 0.015 | [19] -0.036 | [20] 0.426

HK1 isoform 2 (UniProt P19367)
inactive: [1] -0.001 | [2] -0.038 | [3] -0.009 | [4] 0.001 | [5] -0.011 | [6] 0.003 | [7] 0.004 | [8] 0.017 | [9] -0.007 | [10] -0.011 | [11] 0 | [12] -0.009 | [13] -0.023 | [14] -0.026 | [15] -0.033 | [16] -0.051 | [17] 0.038 | [18] 0.039 | [19] -0.023 | [20] 0.029

HAUS7 isoform 2 (UniProt Q99871)
Sequence of UniProt Q99871 (Q99871 whole entry, looked up): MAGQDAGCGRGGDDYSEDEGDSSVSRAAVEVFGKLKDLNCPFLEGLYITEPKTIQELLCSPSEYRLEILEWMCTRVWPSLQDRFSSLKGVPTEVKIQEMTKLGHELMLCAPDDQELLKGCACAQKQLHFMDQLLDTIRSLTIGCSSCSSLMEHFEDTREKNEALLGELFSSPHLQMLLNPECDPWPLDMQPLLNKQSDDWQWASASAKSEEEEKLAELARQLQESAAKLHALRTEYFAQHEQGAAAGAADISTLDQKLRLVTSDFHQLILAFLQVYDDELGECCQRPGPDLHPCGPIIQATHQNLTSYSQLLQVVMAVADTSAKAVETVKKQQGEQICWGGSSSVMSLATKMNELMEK
inactive: [1] 0.001 | [2] -0.128 | [3] 0.021 | [4] -0.045 | [5] -0.021 | [6] 0.024 | [7] 0.099 | [8] 0.031 | [9] -0.135 | [10] -0.043 | [11] 0.022 | [12] 0.012 | [13] -0.053 | [14] 0.102 | [15] -0.063 | [16] -0.156 | [17] -0.113 | [18] 0.072 | [19] -0.139 | [20] 0.015

IFNGR1 (UniProt P15260)
inactive: [1] -0.348 | [2] 0.157 | [3] -0.022 | [4] -0.164 | [5] 0.272 | [6] -0.018 | [7] -0.002 | [8] 0.138 | [9] 0.106 | [10] -0.036 | [11] -0.076 | [12] 0.153 | [13] -0.008 | [14] -0.497 | [15] 0.196 | [16] 0.263 | [17] -0.001 | [18] -0.034 | [19] -0.144 | [20] 0.378

IARS (UniProt P41252)
Sequence of UniProt P41252 (P41252 whole entry, looked up): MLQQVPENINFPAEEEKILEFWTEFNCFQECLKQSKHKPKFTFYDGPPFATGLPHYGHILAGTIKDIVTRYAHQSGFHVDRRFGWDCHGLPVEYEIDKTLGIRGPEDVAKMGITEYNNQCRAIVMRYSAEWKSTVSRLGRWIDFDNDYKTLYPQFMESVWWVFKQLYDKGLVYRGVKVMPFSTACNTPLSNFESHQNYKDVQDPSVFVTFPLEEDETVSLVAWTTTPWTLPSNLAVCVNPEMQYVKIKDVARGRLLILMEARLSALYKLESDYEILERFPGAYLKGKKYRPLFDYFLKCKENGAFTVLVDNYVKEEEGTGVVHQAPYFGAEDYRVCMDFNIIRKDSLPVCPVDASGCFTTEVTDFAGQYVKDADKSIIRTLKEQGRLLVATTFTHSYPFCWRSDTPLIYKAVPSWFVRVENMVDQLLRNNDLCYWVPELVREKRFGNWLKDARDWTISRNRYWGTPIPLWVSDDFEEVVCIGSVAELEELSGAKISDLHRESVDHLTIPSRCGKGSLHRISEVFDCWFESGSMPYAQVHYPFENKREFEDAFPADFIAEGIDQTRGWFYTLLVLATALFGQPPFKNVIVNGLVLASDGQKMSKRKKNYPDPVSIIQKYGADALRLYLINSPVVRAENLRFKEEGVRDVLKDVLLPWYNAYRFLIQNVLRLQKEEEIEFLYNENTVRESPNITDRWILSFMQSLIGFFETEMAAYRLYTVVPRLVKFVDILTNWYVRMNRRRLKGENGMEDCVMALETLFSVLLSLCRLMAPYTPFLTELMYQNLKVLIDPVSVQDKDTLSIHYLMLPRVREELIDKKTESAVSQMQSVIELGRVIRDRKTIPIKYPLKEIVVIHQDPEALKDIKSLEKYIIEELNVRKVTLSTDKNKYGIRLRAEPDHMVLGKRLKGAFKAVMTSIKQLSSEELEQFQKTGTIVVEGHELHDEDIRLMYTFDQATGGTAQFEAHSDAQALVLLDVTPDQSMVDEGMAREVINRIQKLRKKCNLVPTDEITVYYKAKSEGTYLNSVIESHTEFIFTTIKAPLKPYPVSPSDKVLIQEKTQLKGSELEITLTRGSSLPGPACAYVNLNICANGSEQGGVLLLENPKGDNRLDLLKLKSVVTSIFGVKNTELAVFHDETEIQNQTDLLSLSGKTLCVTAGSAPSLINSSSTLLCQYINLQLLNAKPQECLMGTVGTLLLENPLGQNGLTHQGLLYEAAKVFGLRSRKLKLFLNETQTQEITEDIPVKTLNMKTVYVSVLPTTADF
inactive: [1] 0.006 | [2] -0.134 | [3] 0.01 | [4] 0.02 | [5] -0.03 | [6] 0 | [7] 0.134 | [8] 0.02 | [9] 0.008 | [10] -0.021 | [11] -0.032 | [12] -0.006 | [13] -0.045 | [14] 0.059 | [15] -0.001 | [16] -0.13 | [17] 0.013 | [18] 0.016 | [19] -0.015 | [20] -0.041

GRB10 (UniProt Q13322)
Sequence of UniProt Q13322 (Q13322 whole entry, looked up): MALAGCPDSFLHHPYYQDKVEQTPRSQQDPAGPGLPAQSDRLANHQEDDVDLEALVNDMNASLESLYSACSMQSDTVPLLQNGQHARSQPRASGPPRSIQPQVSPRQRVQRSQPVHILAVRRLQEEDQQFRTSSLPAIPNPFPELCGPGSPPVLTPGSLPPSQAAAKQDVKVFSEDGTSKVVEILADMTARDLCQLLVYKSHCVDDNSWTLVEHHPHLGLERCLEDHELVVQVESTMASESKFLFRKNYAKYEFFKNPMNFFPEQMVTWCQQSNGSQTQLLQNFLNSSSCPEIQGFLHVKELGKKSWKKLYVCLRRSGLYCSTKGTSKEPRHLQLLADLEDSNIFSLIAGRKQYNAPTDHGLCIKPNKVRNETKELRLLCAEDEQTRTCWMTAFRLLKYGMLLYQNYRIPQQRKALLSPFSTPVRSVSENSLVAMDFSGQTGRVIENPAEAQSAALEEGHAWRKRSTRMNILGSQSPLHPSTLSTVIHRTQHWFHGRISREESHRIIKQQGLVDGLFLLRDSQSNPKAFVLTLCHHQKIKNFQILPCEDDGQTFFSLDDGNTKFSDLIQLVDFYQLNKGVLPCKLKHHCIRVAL
inactive: [1] -0.061 | [2] -0.226 | [3] 0.015 | [4] 0.003 | [5] 0.02 | [6] 0.065 | [7] 0.01 | [8] 0 | [9] -0.02 | [10] -0.043 | [11] -0.029 | [12] -0.034 | [13] -0.028 | [14] -0.125 | [15] 0.029 | [16] 0.016 | [17] -0.06 | [18] 0.021 | [19] -0.049 | [20] 0.099

HAUS6 (UniProt Q7Z4H7)
Sequence of UniProt Q7Z4H7 (Q7Z4H7 whole entry, looked up): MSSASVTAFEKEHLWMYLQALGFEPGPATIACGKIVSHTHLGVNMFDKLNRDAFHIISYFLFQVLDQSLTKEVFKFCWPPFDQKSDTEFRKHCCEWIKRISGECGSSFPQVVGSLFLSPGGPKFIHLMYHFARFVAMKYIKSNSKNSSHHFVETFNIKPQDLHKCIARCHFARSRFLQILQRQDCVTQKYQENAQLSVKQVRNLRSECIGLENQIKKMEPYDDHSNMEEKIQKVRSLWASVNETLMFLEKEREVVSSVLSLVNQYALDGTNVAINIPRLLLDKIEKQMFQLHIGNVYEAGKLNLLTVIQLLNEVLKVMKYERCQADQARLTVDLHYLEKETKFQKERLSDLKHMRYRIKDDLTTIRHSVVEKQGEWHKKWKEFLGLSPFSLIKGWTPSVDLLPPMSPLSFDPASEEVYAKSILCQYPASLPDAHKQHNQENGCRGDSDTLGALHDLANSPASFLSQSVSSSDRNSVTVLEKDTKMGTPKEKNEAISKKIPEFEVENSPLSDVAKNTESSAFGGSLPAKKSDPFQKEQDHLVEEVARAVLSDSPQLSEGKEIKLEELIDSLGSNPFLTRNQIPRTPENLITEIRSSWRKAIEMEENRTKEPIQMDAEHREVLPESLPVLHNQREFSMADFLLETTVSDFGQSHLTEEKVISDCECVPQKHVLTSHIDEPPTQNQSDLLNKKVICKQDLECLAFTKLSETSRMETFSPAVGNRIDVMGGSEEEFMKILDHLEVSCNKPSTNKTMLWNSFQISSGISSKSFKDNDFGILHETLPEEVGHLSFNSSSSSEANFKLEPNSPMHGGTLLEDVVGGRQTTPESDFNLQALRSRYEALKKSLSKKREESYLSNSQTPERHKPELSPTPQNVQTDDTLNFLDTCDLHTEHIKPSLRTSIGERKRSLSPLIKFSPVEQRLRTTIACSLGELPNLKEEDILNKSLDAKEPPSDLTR
inactive: [1] -0.043 | [2] -0.084 | [3] 0.008 | [4] 0.031 | [5] -0.004 | [6] 0.031 | [7] -0.025 | [8] 0.03 | [9] 0.019 | [10] 0.017 | [11] 0.001 | [12] -0.028 | [13] -0.029 | [14] -0.054 | [15] 0.006 | [16] -0.041 | [17] 0.046 | [18] -0.009 | [19] 0.051 | [20] 0.104

HAUS8 (UniProt Q9BT25)
inactive: [1] 0.067 | [2] -0.173 | [3] -0.012 | [4] -0.06 | [5] 0.064 | [6] 0.063 | [7] -0.004 | [8] -0.063 | [9] -0.075 | [10] -0.031 | [11] -0.022 | [12] -0.02 | [13] -0.055 | [14] 0.057 | [15] -0.075 | [16] 0.045 | [17] 0.027 | [18] -0.007 | [19] -0.037 | [20] 0.027

HNRNPLL (UniProt Q8WVV9)
Sequence of UniProt Q8WVV9 (Q8WVV9 whole entry, looked up): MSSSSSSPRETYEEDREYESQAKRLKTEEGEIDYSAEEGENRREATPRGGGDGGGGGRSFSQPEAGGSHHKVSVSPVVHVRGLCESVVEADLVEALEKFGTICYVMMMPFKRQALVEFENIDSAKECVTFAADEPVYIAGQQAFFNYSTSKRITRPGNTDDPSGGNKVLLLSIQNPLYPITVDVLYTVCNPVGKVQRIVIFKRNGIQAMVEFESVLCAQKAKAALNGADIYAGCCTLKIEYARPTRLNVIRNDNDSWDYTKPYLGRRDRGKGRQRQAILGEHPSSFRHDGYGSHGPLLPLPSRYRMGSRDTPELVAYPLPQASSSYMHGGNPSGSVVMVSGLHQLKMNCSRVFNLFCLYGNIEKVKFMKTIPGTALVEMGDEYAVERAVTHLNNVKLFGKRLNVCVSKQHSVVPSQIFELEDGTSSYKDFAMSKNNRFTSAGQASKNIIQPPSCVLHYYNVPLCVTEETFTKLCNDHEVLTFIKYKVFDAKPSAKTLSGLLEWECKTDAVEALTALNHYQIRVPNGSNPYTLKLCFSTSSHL
inactive: [1] 0.015 | [2] -0.164 | [3] 0.021 | [4] 0.035 | [5] -0.016 | [6] 0.082 | [7] -0.07 | [8] -0.016 | [9] 0.011 | [10] -0.052 | [11] 0.017 | [12] -0.026 | [13] -0.038 | [14] -0.01 | [15] -0.016 | [16] -0.031 | [17] 0 | [18] 0.01 | [19] -0.031 | [20] 0.027

GSTZ1 (UniProt G3V4T6)
inactive: [1] -0.016 | [2] 0.018 | [3] 0.01 | [4] 0.061 | [5] 0.028 | [6] -0.045 | [8] 0.023 | [9] 0.049 | [10] 0.002 | [11] 0 | [12] 0.04 | [13] -0.015 | [14] -0.067 | [15] 0.028 | [16] 0.061 | [17] 0.004 | [18] -0.035 | [19] -0.071 | [20] 0.146
active: [7] 0.35
